# Test results published in PubChem BioAssay.
# The source made the active and inactive calls. How the calls were made is not given here.
# Molecular target: Pantothenate synthetase (Mycobacterium tuberculosis (strain ATCC 25618 / H37Rv)) (UniProt P9WIL5)
# Test: Recombinant Mtb pantothenate synthetase (PanC) inhibitors, coupled enzyme, confirmatory (AID 375);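 further: 0% = full reaction with vehicle and 100% = no enzyme background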
# Conditions: coupled enzyme assay; at 10 µM, hits give high values
# Chain of Pantothenate synthetase (Mycobacterium tuberculosis (strain ATCC 25618 / H37Rv)) (P9WIL5 whole entry, looked up): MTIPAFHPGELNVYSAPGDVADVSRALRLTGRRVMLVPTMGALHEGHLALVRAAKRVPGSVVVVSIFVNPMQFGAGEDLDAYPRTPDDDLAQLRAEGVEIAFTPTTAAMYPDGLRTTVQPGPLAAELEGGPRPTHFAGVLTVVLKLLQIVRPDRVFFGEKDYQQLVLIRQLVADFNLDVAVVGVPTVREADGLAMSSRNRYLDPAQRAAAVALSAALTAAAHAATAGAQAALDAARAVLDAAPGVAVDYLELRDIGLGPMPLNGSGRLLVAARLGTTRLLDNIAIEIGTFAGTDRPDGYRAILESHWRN
row,Structure (SMILES),inhibition
1,COc1cccc(C2=NOC(C(=O)Nc3ccc(C(C)=O)cc3)C2)c1 (configuration not stated),0% (inactive)
2,COc1ccccc1N1CCN(C(=O)N2CCOCC2)CC1,0% (inactive)
3,COc1cccc(Oc2cn[nH]c2-c2ccc(O)cc2O)c1,0% (inactive)
4,CC(=O)NC(CCS(C)(=O)=O)C(=O)Nc1cccc(C)c1C (configuration not stated),0% (inactive)
5,Cc1cc(=O)oc2ccc(OCC(=O)N3CCC(C)CC3)cc12,0% (inactive)
6,CCOC(=O)c1ccc(Oc2nc(NC)nc(OC)n2)cc1,0% (inactive)
7,CCCC1(C(=O)OC)NC(c2cc(OC)c(OC)c(OC)c2)C2C(=O)N(CC)C(=O)C21 (configuration not stated),0% (inactive)
8,COC(=O)C(NC(C)=O)(Nc1nc2ccc(S(C)(=O)=O)cc2s1)C(F)(F)F (configuration not stated),0% (inactive)
9,CCCC(=O)Nc1ccccc1NC(=O)CN(C)S(=O)(=O)c1ccc(C)cc1,2% (inactive)
10,O=C(CCCc1cccs1)Nc1nc2c(s1)CCCC2,2% (inactive)
11,CCOC(=O)N1CCC(NC(=O)C2CCCN2C(=O)OCc2ccccc2)CC1 (configuration not stated),5% (inactive)
12,Cc1cc(C)n(-c2nc3nonc3nc2-n2nc(C)cc2C)n1,0% (inactive)
13,Cc1ccc(C)c(NC(=O)CSc2nnc(-c3ccccc3)o2)c1,5% (inactive)
14,COc1ccc(NC(=O)CN(c2ccc(C(C)C)cc2)S(=O)(=O)c2c(C)noc2C)cc1OC,0% (inactive)
15,Cc1ccc2nc(CSc3nnc(-c4ccco4)n3-c3ccccc3)cc(=O)n2c1,4% (inactive)
16,COCCNC(=O)CN1C(=O)CSc2ncccc21,0% (inactive)
17,CCCCC(=O)O[C@H]1CC[C@H]2[C@@H]3CCc4cc(O)ccc4[C@H]3CC[C@]12C,6% (inactive)
